These results are taken from PubChem BioAssay AID501 (PCMD, 2006).

Among all 62,000 compounds or so, about 35 (0.06%) were called active. The list comes from a sample in which actives are over-represented; it also holds similar structures and randomly drawn compounds. Unmarked numbers belong to inactive results. Cut-off read from the data, not from the text of the source: active = inhibition above about 32% (passing the limit was not always enough); inconclusive = no clear call, values can overlap the other calls.

A word on the inhibition: it is the drop in the measured response relative to a control, in per cent.

The target of this experiment is Cathepsin S (Homo sapiens) (UniProt P25774). The experiment is described as follows: inhibitors of human cathepsin S, biochemical, compound mixtures (AID 501).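 Note: 0% = enzyme without compound and 100% = blank without enzyme.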 As to conditions: recombinant cathepsin S, AMC dipeptide fluorescence, pooled mixtures; stronger effect = higher value;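 tested at 5 µM per compound within 10-compound mixtures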.
Chain of Cathepsin S (Homo sapiens) (P25774 115-331 limits assumed): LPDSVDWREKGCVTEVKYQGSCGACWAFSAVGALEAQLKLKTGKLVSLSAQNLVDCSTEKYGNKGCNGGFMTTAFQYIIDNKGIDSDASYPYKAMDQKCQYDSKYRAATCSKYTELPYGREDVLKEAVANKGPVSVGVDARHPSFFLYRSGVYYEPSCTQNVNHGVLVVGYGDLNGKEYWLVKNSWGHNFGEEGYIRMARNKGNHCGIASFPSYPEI
In the case of `CCOC(=O)c1sc(N(Cc2ccccc2)C(=O)CN2C(=O)CN(C)C2=O)nc1C`, the inhibition is -1.84%.

Regarding `CCOc1ccccc1Nc1nnc(SCC(=O)Nc2cc(C)on2)s1`, the inhibition was 8.96%.

As to `COc1cc(Cl)cc(C2NC(=O)NC(C)=C2C(=O)NCc2ccccc2)c1O` (stereo not drawn), the inhibition was 7.15%.

As to `COCCCn1c(CCC(=O)O)ccc1-c1ccc(F)cc1`, the inhibition is -19.4%.

For the compound `COc1ccc(Br)cc1S(=O)(=O)N1CCN=C1C`, the inhibition was -2.2%.

For the compound `CC1CC(c2ccccc2)n2nc(NC(=O)c3cccs3)nc2N1` (stereo not drawn), the inhibition is 7.8%.

For the compound `CCOC(=O)CNC(=O)CSc1nnc(COc2ccc(Cl)cc2)n1CC`, the inhibition is 17%.

Consider `COc1ccc(C(=O)Nc2ccc3c(c2)OCO3)cc1OC`, for which the inhibition is -4.12%.

Regarding `COc1cccc(N(CC(=O)NC2CCCC2)C(=O)Cn2nnc(-c3ccc(C)cc3)n2)c1`, the inhibition is -32.1%.

Consider `Cc1c(-c2nn(C)c(=O)c3ccccc23)oc2ccc(F)cc2c1=O`, for which the inhibition is 21.9%.

Turning to `CCCCSc1nnc(-c2ccc(C)cc2)o1`, the inhibition is 0.235%.

Regarding `CC(C)COC(=O)C1C2C=CC3(CN(C(C)c4ccc(Br)cc4)C(=O)C13)O2` (stereo not drawn), the inhibition is 14.7%.

With `Cc1ccc2c(c1)N(C(=O)CCC(=O)N1CCc3ccccc3C1)CCO2`, the inhibition was -12.7%.

For the compound `CCOC(=O)CSc1nccc(N(C)C)c1C#N`, the inhibition is 14.4%.

For the compound `O=C(COc1ncnc2ccccc12)NC(=O)NCc1ccccc1`, the inhibition is -8.35%.

For `CCOc1ccc(NC(=O)Nc2ccc(N(C)C(C)=O)cc2)cc1`, the inhibition was -16.6%.

`Cc1nc(N2CCCC2C(=O)O)c2oc3ccccc3c2n1` (stereo not drawn): the inhibition is 8.31%.

Consider `COc1ccccc1N1CCN(c2nc3ccccc3n3nnnc23)CC1`, for which the inhibition was 8.24%.

Turning to `Cc1cc(=O)[nH]c(SCC(=O)N2c3ccccc3CC2C)n1` (stereo not drawn), the inhibition was 33.4%.

`Cc1ccc(-n2c(SCC(=O)Nc3ccc4c(c3)OCO4)nnc2-c2ccoc2C)cc1`: the inhibition is 7.19%.

On to `Cc1ccc(S(=O)(=O)N2CCCC2C(=O)NCc2ccco2)cc1` (stereo not drawn), for which the inhibition was 12.5%.

With `CC(=O)Nc1ccc(-c2cn3cccnc3n2)cc1`, the inhibition was -4.08%.

As to `COCCn1c(CN(Cc2ccccc2)Cc2ccccc2)nc2c1c(=O)n(C)c(=O)n2C`, the inhibition is 9.43%.

Regarding `COC(=O)c1[nH]c2ccccc2c1NC(=O)CN1CCCc2ccccc21`, the inhibition is 15.9%.

In the case of `CC(=O)c1cnc(Nc2nc(C)c3cc(C)ccc3n2)nc1C`, the inhibition was -5.6%.

As to `CCOC(=O)CCCNC(=O)CN1C(=O)NC(CCc2ccccc2)C1=O` (stereo not drawn), the inhibition was -3.72%.

As for `CCOC(=O)C1=C(CNC2CCCCC2)NC(=O)NC1c1cc(C)ccc1C` (stereo not drawn), the inhibition was -0.495%.

Take `COc1cc2ccccc2cc1C(=O)Nc1ccc(S(=O)(=O)Nc2cc(C)on2)cc1`: the inhibition was -7.28%.

In the case of `CC1(C)CC(=O)C(C=NCc2cccnc2)=C(O)C1`, the inhibition is -6.24%.

`COc1ccc(-c2noc(CN(C)S(=O)(=O)c3ccc(C)cc3)n2)cc1`: the inhibition was 8.41%.

Consider `CCOC(=O)C1CCN(C(=O)C2CCN(S(=O)(=O)CC)CC2)CC1`, for which the inhibition was 6.47%.

With `CC1CCCC(NC(=O)CN2CCN(Cc3ccc(Cl)cc3)C2=O)C1C` (stereo not drawn), the inhibition is -3.54%.

Regarding `Cc1ccc(-c2noc(CSc3nnc(-c4ccccc4)n3C)n2)cc1`, the inhibition was -4.08%.

Turning to `Cn1c(=O)[nH]c(=O)c2c1nc(CN(Cc1ccccc1)Cc1ccccc1)n2CCN1CCOCC1`, the inhibition was 2.01%.

For the compound `CCOC(=O)C(C)Oc1cccc2c(=O)n(CC(=O)N3CCc4ccccc43)ccc12` (stereo not drawn), the inhibition is -6.21%.

With `O=C(C1CCCO1)N(Cc1ccccc1)c1ccccc1` (stereo not drawn), the inhibition was -2.27%.

Take `Cc1c2cnn(-c3ccccc3)c(=O)c2c(C)n1CCCC(=O)N1CCN(C)CC1`: the inhibition was -3.9%.

Take `O=C(NCCc1ccco1)c1nn(Cc2ccccc2)c(=O)c2ccccc12`: the inhibition was 11.9%.

For `Cc1nn(-c2ccccc2)c2sc(C(=O)N(Cc3ccco3)C(C)C(=O)NC(C)(C)C)cc12` (stereo not drawn), the inhibition is 13.8%.

On to `Cc1nn(C)c(C)c1S(=O)(=O)N1CCc2ccccc21`, for which the inhibition is -5.94%.

As to `CCOc1ccc(C2C(C(=O)O)c3ccccc3C(=O)N2CCN2CCOCC2)cc1` (stereo not drawn), the inhibition is 39.9%.

For the compound `CCn1c(SCC(=O)Nc2cc(C)ccc2C)nnc1-c1cnccn1`, the inhibition was -6.74%.

Turning to `CCc1nnc(NC(=O)CSc2nnc(-c3ccncc3)n2Cc2ccccc2)s1`, the inhibition is 15.4%.

As for `Cn1c(=O)[nH]c(=O)c2c1nc(N1CCCCCC1)n2CC(=O)c1ccccc1`, the inhibition was 12.8%.

As for `Cc1ccc(C(=O)NCC(=O)O)cc1S(=O)(=O)N1CCCCC1`, the inhibition was -10.7%.

`Cc1nc(NC(=O)CCC(=O)O)sc1C(=O)N(C)C`: the inhibition is -4.56%.

For the compound `CC1=C(C(=O)OCc2ccccc2)C(c2ccco2)n2ncnc2N1` (stereo not drawn), the inhibition is 6.81%.

For the compound `O=C(O)CSCNC(=O)CC12CC3CC(CC(C3)C1)C2`, the inhibition was 1.12%.

Consider `CCN(CC)P(=O)(/C(Cl)=C\Nc1c(C)n(C)n(-c2ccccc2)c1=O)N(CC)CC`, for which the inhibition was 0.845%.

For the compound `CCn1ncc(Br)c1C(=O)Nc1cc(C)ccc1F`, the inhibition was 6.74%.

With `CCOc1ccc(CC(=O)Nc2ccc(S(=O)(=O)Nc3cc(C)on3)cc2)cc1OCC`, the inhibition is -4.34%.

For the compound `Cc1cccc(N2CCN(C(=O)c3cc4c(=O)[nH]c5ccccc5c4n3C)CC2)c1C`, the inhibition was 16.8%.

Consider `CCOC(=O)CSc1nnc(CNc2nc(-c3ccccc3)cs2)n1C`, for which the inhibition was -5.74%.

Regarding `CC(C)Nc1nc(N(c2ccccc2)c2ccccc2)nc(-n2ccnc2)n1`, the inhibition was -8.9%.

Turning to `Cn1c(C(=O)NCCc2ccsc2)cc2c(=O)n(C)c3ccccc3c21`, the inhibition was -2.9%.

Regarding `Cc1nnc(SCCCn2c(N3CCCCC3)nc3c2c(=O)[nH]c(=O)n3C)s1`, the inhibition is 37.6% (active).

On to `CCOC(=O)c1c(NC(=O)c2ccc(Br)o2)sc2c1CCCC2`, for which the inhibition is -2.96%.

Take `CCn1c(=O)cc(O)c2ccccc21`: the inhibition is 9.68%.

For the compound `CCOc1ccc(NC(=O)CSc2nc3c(c(=O)n2-c2ccccc2OC)SCC3)cc1`, the inhibition was -11.1%.

For the compound `CC1CCCC(C)N1CCCNC(=O)c1cc2c(=O)n(C)c3ccccc3c2n1C` (stereo not drawn), the inhibition is 7.08%.

On to `CC1(C)CCCC2=C1CC1C(=O)N(c3ccccc3)C(=O)C1C2` (stereo not drawn), for which the inhibition is 8.69%.

For `Cc1cccc(N2CCN(C(c3ccccc3)c3nnnn3CC3CCCO3)CC2)c1C` (stereo not drawn), the inhibition was 6.28%.

Consider `COc1ccc(C(c2nnnn2Cc2cccs2)N2CCN(c3ccccc3)CC2)cc1OC` (stereo not drawn), for which the inhibition was -6.06%.

Turning to `Cc1ccc(C(=O)Nc2ccc3c(c2)OCO3)cc1S(=O)(=O)N1CCCCC1`, the inhibition was 85.5% (active).

Take `Cc1cc(=O)n2nc(N3CCCC(C(=O)NCCC4=CCCCC4)C3)sc2n1` (stereo not drawn): the inhibition was 19.8%.

With `Cc1ccsc1C(C(=O)NC1CCCCC1)N(C(=O)Cc1cccs1)C1CC1` (stereo not drawn), the inhibition is 6.71%.

As to `O=C(c1ccc2c(c1)C(=O)N(c1ccc(Cl)cc1)C2=O)N1CCN(c2ccccn2)CC1`, the inhibition is 2.28%.

On to `CCN(C(=O)CSc1ncn[nH]1)c1cccc2ccccc12`, for which the inhibition was 2.39%.

In the case of `Cn1c(C(=O)NCCCN2CCN(c3cccc(Cl)c3)CC2)cc2c(=O)n(C)c3ccccc3c21`, the inhibition is 33% (active).

As for `O=C(CCCn1c(=O)[nH]c2cc(Cl)ccc2c1=O)NCCN1CCN(c2ccccc2)CC1`, the inhibition was 13.6%.

For `CCOc1ccc2[nH]c(=O)c(CN(Cc3nnnn3Cc3ccccc3)CC3CCCO3)cc2c1` (stereo not drawn), the inhibition is 6.16%.

For the compound `FC(F)Oc1ccccc1C1CC(c2ccc(Br)s2)Nc2ncnn21` (stereo not drawn), the inhibition was 1.68%.

In the case of `CC(C)NS(=O)(=O)c1ccc(OCC(=O)Nc2ccc3c(c2)OCCO3)cc1`, the inhibition was 22.9%.

For the compound `c1ccc2c(c1)OCC(CNc1ncnc3nc[nH]c13)O2` (stereo not drawn), the inhibition was -0.615%.

For the compound `CC1(C)SC2c3ccccc3C(=O)N2[C@@H]1C(=O)NCc1ccco1` (stereo partly drawn), the inhibition was -3.88%.

Regarding `CC12COC3(C(=O)Nc4ccc(Cl)cn4)CC1CCC32C` (stereo not drawn), the inhibition was -6.89%.

For the compound `CCn1cc(C(=O)NCc2ccc(OC)cc2OC)c(=O)c2ccc(C)nc21`, the inhibition was 0.185%.

For `CC(C)(CSc1nncn1/N=C/c1ccco1)NS(=O)(=O)c1ccc(Cl)cc1`, the inhibition was 6.83%.

As for `CCc1c(C)nc(N)n2c(SCC(=O)N3CCN(c4ccccc4)CC3)nnc12`, the inhibition is -12.8%.

On to `C#CCN1CC(C)/C(=N/O)CC1C` (stereo not drawn), for which the inhibition was -8.55%.

Take `COC(CCN(C)C)(c1ccccc1)c1ccccc1`: the inhibition is -4.38%.

Take `CC(=O)Nc1cccc(NC(=O)c2c(-c3ccccc3)noc2C)c1`: the inhibition is -5.8%.

`O=C(CN1CCN(c2ncc(C(F)(F)F)cc2Cl)CC1)Nc1ccc2c(c1)OCO2`: the inhibition was 13.5%.

Turning to `COC(=O)C1(S(=O)(=O)C2(C(=O)OC)CCCC2)CCCC1`, the inhibition is -5.82%.

In the case of `CC(C)n1c(C(O)c2ccccc2)nc2ccccc21` (stereo not drawn), the inhibition is -7.12%.

For `COc1ccc(N(CC(=O)NC2CCCCCCC2)S(=O)(=O)c2c(C)nn(C)c2C)cc1`, the inhibition is -2.48%.

Regarding `O=C(O)C1CCCN(S(=O)(=O)c2cccc3cccnc23)C1` (stereo not drawn), the inhibition is -4.15%.

Regarding `O=C(NCc1ccco1)c1ccc(CS(=O)(=O)Cc2ccc(F)cc2)o1`, the inhibition was -5.21%.

As for `COCCn1c(=O)[nH]c2cc(C(=O)NCc3cccnc3)ccc2c1=O`, the inhibition was 4.14%.

Turning to `Cc1ccc(S(=O)(=O)NCc2cn3ccsc3n2)c(C)c1`, the inhibition is -2.17%.

As for `CCC(C)n1[nH]c(=O)c2c(C)cc(C)nc21` (stereo not drawn), the inhibition is 12.4%.

`O=c1/c(=C/c2ccc(CNS(=O)(=O)c3ccccc3)o2)sc2n1CCN=2`: the inhibition was -0.38%.

Regarding `Cc1nnc(C)n1/N=C/c1ccc(C(C)C)cc1`, the inhibition is 5.16%.

For the compound `CCCNS(=O)(=O)c1ccc(CCC(=O)NCc2cccnc2)cc1`, the inhibition was -3.48%.

As for `O=C(C1CCN(CC2CCCCC2)CC1)N1CCCC1`, the inhibition is -3%.

Regarding `CCCCc1cc(=O)oc2cc(C)cc(OCc3nn[nH]n3)c12`, the inhibition was 1.43%.

Regarding `Cc1cc(N2CCCC2=O)cc(C)c1S(N)(=O)=O`, the inhibition is 14%.

In the case of `Cc1cnc(NC(=O)CSc2nnc(-c3ccccc3)n2Cc2ccccc2)s1`, the inhibition is 11.8%.

As to `CCOC(=O)CSc1nnc(CNc2ccc(F)cc2)o1`, the inhibition was -5.03%.

`CCOC(=O)c1sc(=S)n2c1[nH]c(=O)c1ccc(C(=O)OC)cc12`: the inhibition was -0.96%.

`CCN(CC)S(=O)(=O)c1ccc(NC(=O)CN(c2cccc(F)c2)S(C)(=O)=O)cc1`: the inhibition was -8.46%.

With `COc1ccc(-c2ccc(-c3noc(-c4ccncc4)n3)c(OC)n2)cc1`, the inhibition is 6.8%.

`O=C(Cn1nnc(-c2ccccc2)n1)NCc1ccccc1`: the inhibition is 3.11%.

Turning to `COC(=O)CN(c1nc(C)c(Cl)c(OC)n1)S(=O)(=O)c1ccc(C)cc1`, the inhibition was 3.91%.

Consider `COC(=O)[C@H](CCSC)NC(=O)Nc1ccc(OC)cc1`, for which the inhibition was -1.09%.

Take `COc1ccc(C)cc1NC(=O)c1[nH]c(C)c(C(C)=O)c1C`: the inhibition is -3.92%.

Consider `C=CCNC(=O)C1CC=CCC1C(=O)O` (stereo not drawn), for which the inhibition was -2.51%.

For the compound `O=C(O)c1ccc(-n2cccc2)cc1O`, the inhibition is 5.17%.

`CCc1ccccc1NC(=O)CSc1nnc([C@@H](NC(=O)OC(C)(C)C)C(C)C)o1`: the inhibition is 9.29%.

Consider `CCC(C)Sc1nnc(-c2c[nH]c3ccccc23)n1CCOC` (stereo not drawn), for which the inhibition was -1.22%.

`Cc1ccc(-c2nc(CS(=O)CC(=O)N3CCN(c4ncccn4)CC3)c(C)o2)cc1` (stereo not drawn): the inhibition was 7.31%.

Turning to `CSCCC(NS(=O)(=O)/C=C/c1ccccc1)C(=O)N1CCC(C)CC1` (stereo not drawn), the inhibition was -1.31%.

As for `Cn1c(=NC(=O)CSCC(=O)N2CCCCC2)sc2ccccc21`, the inhibition was 6.42%.
